# The supplement of paper PMC3545927
# The list shows a part of the results. The hit rate among all sequences tested is not known here.
# Target: furin, P09958
# Assay: furin cleavage Z-score vs untreated control; higher = more cleavage, active = 3.5 or more, inactive = 1 or less, 8 variable residues between constant flanks
# Procedure, shortened: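 The cleavage Z-score was derived for purified furin acting on 8-mer peptides held on magnetic beads and fused to a cDNA oligonucleotide. Digests lasted 7.5, 15 or 30 min at 1:10 enzyme:substrate in 50 mM HEPES pH 7.5 with CaCl2 and NaCl. Sequencing counts of released DNA, log-transformed against furin-free reactions, were lowess-adjusted and scaled by median absolute deviation.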
# Sequence of furin, P09958 (P09958 whole entry): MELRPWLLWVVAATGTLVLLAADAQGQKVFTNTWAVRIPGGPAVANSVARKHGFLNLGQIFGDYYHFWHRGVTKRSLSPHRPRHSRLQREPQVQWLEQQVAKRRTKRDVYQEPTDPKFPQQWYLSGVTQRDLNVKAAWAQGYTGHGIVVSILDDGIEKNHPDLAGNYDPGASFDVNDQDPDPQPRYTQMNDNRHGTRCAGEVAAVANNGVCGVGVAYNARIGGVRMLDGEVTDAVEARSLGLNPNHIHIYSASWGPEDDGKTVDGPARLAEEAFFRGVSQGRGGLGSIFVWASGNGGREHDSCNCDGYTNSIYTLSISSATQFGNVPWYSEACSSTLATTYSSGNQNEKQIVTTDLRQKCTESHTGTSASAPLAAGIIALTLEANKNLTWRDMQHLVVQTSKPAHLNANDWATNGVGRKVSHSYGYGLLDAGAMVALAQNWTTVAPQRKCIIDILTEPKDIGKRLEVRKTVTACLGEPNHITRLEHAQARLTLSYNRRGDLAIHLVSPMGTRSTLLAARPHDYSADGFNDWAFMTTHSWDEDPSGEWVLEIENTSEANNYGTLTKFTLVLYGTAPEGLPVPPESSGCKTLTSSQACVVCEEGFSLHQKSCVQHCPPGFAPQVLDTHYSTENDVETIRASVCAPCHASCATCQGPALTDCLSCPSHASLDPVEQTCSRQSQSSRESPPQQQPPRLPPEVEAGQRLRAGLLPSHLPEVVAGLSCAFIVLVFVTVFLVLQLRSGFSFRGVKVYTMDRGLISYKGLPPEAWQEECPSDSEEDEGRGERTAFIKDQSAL
Sequence,furin cleavage Z-score (7.5 min),furin cleavage Z-score (15 min),furin cleavage Z-score (30 min)
CACLLLLAAGAGNASASA [HC1658],-0.897 (inactive),-1.64 (inactive),-0.912 (inactive)
CACDVVCCSMAGNASASA [HC2120],-0.0436 (inactive),-0.677 (inactive),-0.296 (inactive)
CATTPCSGSNAGNASASA [HC1941],-1.17 (inactive),-0.013 (inactive),-0.852 (inactive)
CAMSTNPKPQAGNASASA [HC161],0.554 (inactive),-0.264 (inactive),-0.709 (inactive)
CAELSPLLLTAGNASASA [HC491],-1.56 (inactive),-0.594 (inactive),0.347 (inactive)
CASEPCSAHLAGNASASA [HC2492],-0.366 (inactive),-0.474 (inactive),-0.0579 (inactive)
CARRARHPGQAGNASASA [FS-2448],0.222 (inactive),-1.48 (inactive),-0.313 (inactive)
CARKTRFIIHAGNASASA [FS-2426],0.0934 (inactive),-2.08 (inactive),0.575 (inactive)
CARKRRQTGQAGNASASA [FS-2701],9.83 (active),11.9 (active),7.6 (active)
CARDSRSSERAGNASASA [FS-2654],-1.62 (inactive),-0.417 (inactive),-0.301 (inactive)
CARKRRETSQAGNASASA [FS-2347],13.9 (active),14.9 (active),10.1 (active)
CARKRRNTIHAGNASASA [FS-2567],9.29 (active),10.7 (active),9.63 (active)
CAVHKRSAERAGNASASA [FS-2854],2.95,4.06 (active),5.25 (active)
CAKLTPIAAAAGNASASA [HC1638],-0.902 (inactive),0.513 (inactive),-0.874 (inactive)
CARKRRDVMQAGNASASA [FS-1905],8.11 (active),9.14 (active),9.14 (active)
CARPRRPNGDAGNASASA [FS-1913],-0.861 (inactive),-0.812 (inactive),0.059 (inactive)
CAENLRKRRDAGNASASA [FS-585],13.3 (active),14.1 (active),10.9 (active)
CAGAERKMRDAGNASASA [FS-653],2.56,3.75 (active),3.61 (active)
CAGWSRARRDAGNASASA [FS-334],9.99 (active),12.4 (active),9.61 (active)
CARPRRARRDAGNASASA [FS-289],10.4 (active),10.6 (active),7.54 (active)
CASNCRHERDAGNASASA [FS-722],1.11,0.623 (inactive),1.08
CAENKVVILDAGNASASA [HC1284],-1.51 (inactive),0.132 (inactive),-0.906 (inactive)
CAGVVTSTWVAGNASASA [HC2156],0.312 (inactive),-0.173 (inactive),-0.545 (inactive)
CAPSGCPPDSAGNASASA [HC1347],0.626 (inactive),0.736 (inactive),-1.37 (inactive)

Sequence,furin cleavage Z-score (7.5 min),furin cleavage Z-score (15 min),furin cleavage Z-score (30 min)
CAACQRQKKVAGNASASA [HC1393],0.424 (inactive),-0.843 (inactive),-0.382 (inactive)
CAEVDVQARDAGNASASA [FS-1628],-1.25 (inactive),0.00773 (inactive),-1.04 (inactive)
CARPERGARGAGNASASA [FS-2737],-0.85 (inactive),0.79 (inactive),0.188 (inactive)
CARPERGPRGAGNASASA [FS-1264],1.01,0.671 (inactive),1.51
CALLTRIPGFAGNASASA [FS-3146],-0.34 (inactive),0.0643 (inactive),-0.495 (inactive)
CARPVRDCDDAGNASASA [FS-3028],0.136 (inactive),1.92,1.99
CALLLFAGVDAGNASASA [HC348],-0.657 (inactive),-0.224 (inactive),-1.23 (inactive)
CAKVHRQRRDAGNASASA [FS-48],6.48 (active),5.35 (active),4.45 (active)
CALLTRARRDAGNASASA [FS-1362],10.7 (active),11.2 (active),8.73 (active)
CARPERKRRDAGNASASA [FS-1066],14.3 (active),14.2 (active),10.6 (active)
CARPMRPVGHAGNASASA [FS-2739],-0.34 (inactive),-0.708 (inactive),1.89
CARPERYRRHAGNASASA [FS-491],12.7 (active),14.8 (active),11.1 (active)
CATTPCSGEWAGNASASA [HC1912],-1.69 (inactive),-0.859 (inactive),0.0519 (inactive)
CAMVCCSMSYAGNASASA [HC1986],0.714 (inactive),1.46,0.242 (inactive)
CAIICDECHSAGNASASA [HC817],-0.464 (inactive),-1.69 (inactive),-0.782 (inactive)
CAKDSRCDRDAGNASASA [FS-544],-1.48 (inactive),-1.29 (inactive),0.34 (inactive)
CAKSRRARRDAGNASASA [FS-1597],7.96 (active),9.22 (active),7.04 (active)
CARMAREVAAAGNASASA [FS-1909],6.15 (active),4.78 (active),6.63 (active)
CAQLAAPGAAAGNASASA [HC1070],-0.00694 (inactive),-2.1 (inactive),-1.59 (inactive)
CARPDRPVLKAGNASASA [FS-2436],-0.645 (inactive),-0.376 (inactive),-0.377 (inactive)
CARMARNVLKAGNASASA [FS-2281],2.27,2.22,4.88 (active)
CARKFRDLLKAGNASASA [FS-1724],-0.828 (inactive),-1.86 (inactive),0.751 (inactive)
CAALDTEVAAAGNASASA [HC565],1.05,0.0294 (inactive),-0.123 (inactive)
